These results are taken from PubChem BioAssay (NCI).

Common to all, as to assay: NCI-60 one-dose screen, 48 h (100 = growth as untreated, 0 = no growth, -100 = all killed)
Settings in all cases: 10 µM unless noted

The test system of assay [1] is DU-145 prostate.
The subject of assay [2] is K-562 leukemia.
For assay [3], the system named is MDA-MB-231 breast.
The test system of assay [4] is RXF 393 renal.
For assay [5], the system named is SF-268 CNS.
The test system of assay [6] is SF-295 CNS.
Assay [7] has as its system SF-539 CNS.
Assay [8] concerns UACC-257 melanoma.
In assay [9] the test system is M14 melanoma.
Assay [10] relates to HCT-15 colon.
In assay [11] the test system is HT29 colon.
Assay [12] relates to SNB-75 CNS.
In assay [13] the test system is SNB-19 CNS.
For assay [14], the system named is U251 CNS.
Assay [15] has as its system PC-3 prostate.
Assay [16] deals with SK-MEL-5 melanoma.
In assay [17] the test system is UACC-62 melanoma.
The test system of assay [18] is LOX IMVI melanoma.
For assay [19], the system named is SK-MEL-28 melanoma.
The subject of assay [20] is MALME-3M melanoma.

Compounds without any hit were thinned out: in the full panel of roughly 83,000, 20% have a hit.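 48-hour exposure, single concentration, 96-well plates; percent growth endpoint where 0 means no net growth. Active: below 10.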 A number with no mark means an inactive call. Active and inactive are the calls of the source.

`c1ccc2[nH]c(SSc3nc4ncncc4[nH]3)nc2c1`: the growth in assay [1] was 29.5%; in assay [2], 17.1%; in assay [3] it was 36.1%; in assay [4] it was 64.7%; in [5] it was 30.1%; in assay [6], -39% (active). The growth is 8.16% (active) in [7]; 42% in assay [8]; 8.49% (active) in assay [9]; 26.9% in [10]; 29.5% in assay [11]; 45.5% in [12]. Moreover, the growth in assay [13] was 84.4%; in assay [14], 54%; in [15] it was 42.9%; in assay [16], 28.1%; in assay [17], 12.7%; in [18] it was 4.64% (active). Further, in [19], the growth is 86%.

Take `O=C1CSC(c2ccccc2Cl)N1c1nnc(Cn2cnnc2)o1` (stereo not drawn): the growth is 104% in [1]; 8.59% (active) in assay [2]; 28.9% in assay [20]; 68.6% in [3]; 94.7% in [5]; -32.6% (active) in assay [6]. The growth in [7] is 39.7%; in assay [9] it was 20.4%; in assay [10], 27.6%; in assay [11], 22.2%; in assay [12], 50.2%; in assay [13] it was 64.5%. The growth in assay [14] is 32.7%; in assay [15] it was 71.2%; in assay [16], 23.7%; in assay [17], 38.6%; in assay [19] it was 58.7%.

For the compound `Nc1nc(N)c(-c2ccc(Cl)cc2)c(/C=C/c2ccc([N+](=O)[O-])cc2)n1`, the growth in [1] was 87.2%; in assay [2], 19.4%; in assay [3], 95.4%; in assay [4] it was 74.7%; in assay [5], 79.3%; in assay [6], 51.5%. The growth in assay [7] was 93.5%; in [8], 66.3%; in assay [9], 63.6%; in assay [10] it was 66.3%; in assay [11], 63.8%; in [12], 78.3%. Also, the growth in assay [13] is 75%; in [14], 82.9%; in [15], 32.4%; in assay [16], 79.6%; in [17] it was 83.1%; in [18], 60.6%. Also, in assay [19], the growth was 95.7%.

Regarding `COc1cc(NC(=O)c2cccc(-c3cc(=O)c4c(O)c(OC)c(OC)cc4o3)c2)cc(OC)c1OC`, the growth was 57.3% in [1]; 54.5% in assay [2]; 51% in assay [20]; 75% in assay [4]; 61.9% in assay [5]; 61.5% in assay [6]. Also, the growth in assay [7] is 51.7%; in assay [8], 66.1%; in [10], 59.9%; in [11], 62.8%; in [12], 32.3%; in [13], 50%. In addition, the growth is 44.8% in [14]; 49.8% in assay [15]; 39.2% in assay [16]; 49.4% in assay [17]; 33% in assay [18]; 77.4% in assay [19].

As to `CCN(CC)CCOc1ccc(/C(=C(\C)c2ccc(F)c(OC)c2)c2ccc(Cl)cc2)cc1`, the growth was 41.3% in [1]; -7.49% (active) in [2]; -81.6% (active) in assay [20]; 27.9% in [3]; 53% in assay [5]; -21.6% (active) in assay [6]. Moreover, the growth was -68.3% (active) in [7]; 12.3% in [8]; 2.58% (active) in assay [10]; 9.08% (active) in assay [11]; 31.9% in assay [12]; 8.37% (active) in assay [13]. Also, the growth was 3.13% (active) in [14], 14.8% in [15], -94.1% (active) in [18] and -64.6% (active) in assay [19].

`Cc1cc(=O)[nH]c(N/N=C/c2cc(Br)ccc2O)n1`: the growth in assay [1] was 41.7%; in assay [2], 22.5%; in [3] it was 35.5%; in assay [4], 70.2%; in [5], 25.2%; in [6] it was 5.67% (active). The growth is 16.3% in [7]; 14.1% in [8]; 10% in [9]; 30.5% in assay [10]; 58.9% in assay [11]; 62.9% in [12]. The growth in assay [13] was 40.6%; in assay [14], 26.8%; in assay [15], 56.8%; in [16] it was 26.3%; in assay [17], 4.29% (active); in assay [18] it was 9.27% (active). Besides, in assay [19], the growth was 42.8%.

Take `COc1cc(NC(=O)c2cccc(-c3cc(=O)c4c(OC)c(OC)c(OC)cc4o3)c2)cc(OC)c1OC`: the growth was 54.3% in assay [1]; 27.6% in assay [2]; 56.4% in assay [20]; 53.2% in assay [4]; 67.1% in assay [5]; 45% in assay [6]. Further, the growth is 52.6% in assay [7]; 52.8% in [8]; 40.7% in assay [10]; 31.1% in assay [11]; 74.7% in assay [12]; 56.3% in assay [13]. Also, the growth is 44.9% in [14]; 52.4% in [15]; 8.34% (active) in assay [16]; 50.5% in [17]; 24.4% in assay [18]; 63.5% in [19].

In the case of `COc1ccc(OC)c(C(=O)Nc2cccc(-c3cc(=O)c4ccccc4o3)c2)c1`, the growth in assay [1] is 88.1%; in assay [2], 90.1%; in assay [20], 83.3%; in assay [3] it was 83.4%; in [5] it was 74.2%; in assay [6], 88.6%. The growth in assay [7] was 84.4%; in assay [8] it was 100%; in assay [10] it was 93.4%; in [11], 91.3%; in [12] it was 64.4%; in assay [13] it was 70.7%. In addition, the growth in assay [14] is 93.8%; in assay [15], 92.8%; in [17], 87.1%; in assay [18] it was 97.4%; in [19] it was 104%.
